Out of some 5,500 compounds screened, about 2,000 (36%) were called active. Not shown: some 18% with an inconclusive outcome. Rule as the data show it: active = normalized growth mostly below about 0.91 (no sharp cut-off); inconclusive = no clear call, values can overlap the other calls; inactive = mostly above about 0.92. The list shows a part of the results.
Assay: chemical genetic growth profiling, strain panel (AID 1159580);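 also: tested at 20 µM; growth read once vehicle control cultures reached saturation at 30 °C; 1 = growth at the plate median or of vehicle wells; lower values mean less growth of the strain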
Conditions: growth OD

Measured: normalized growth

Cc1onc(-c2ccccc2)c1-c1ccc(S(N)(=O)=O)cc1
inactive: S. cerevisiae deletion strains, locus YJR043C, strain POL32, stronger effect = lower value 0.993 | S. cerevisiae deletion strains, locus YJR075W, strain HOC1, stronger effect = lower value 1 | S. cerevisiae deletion strains, locus YKL009W, strain mrt4, stronger effect = lower value 0.993 | S. cerevisiae deletion strains, locus YKL068W, stronger effect = lower value 1 | S. cerevisiae deletion strains, locus YKL085W, strain MDH1 (second series), stronger effect = lower value 0.996 | S. cerevisiae deletion strains, locus YKL085W, strain MDH1, stronger effect = lower value 0.996 | S. cerevisiae deletion strains, locus YKL160W, strain elf1, stronger effect = lower value 1 | S. cerevisiae deletion strains, locus YKL190W, strain CNB1, stronger effect = lower value 1.01 | S. cerevisiae deletion strains, locus YKR001C, strain vps1, stronger effect = lower value 0.991 | S. cerevisiae deletion strains, locus YKR026C, strain gcn3, stronger effect = lower value 0.987 | S. cerevisiae deletion strains, locus YKR091W, strain srl3, stronger effect = lower value 0.999 | S. cerevisiae deletion strains, locus YLL001W, strain dnm1, stronger effect = lower value 0.994 | S. cerevisiae deletion strains, locus YLL026W, stronger effect = lower value 0.999 | S. cerevisiae deletion strains, locus YLL041C, strain sdh2, stronger effect = lower value 1 | S. cerevisiae deletion strains, locus YLR027C, strain aat2, stronger effect = lower value 1.01 | S. cerevisiae deletion strains, locus YLR039C, strain RIC1, stronger effect = lower value 1 | S. cerevisiae deletion strains, locus YLR058C, strain SHM2, stronger effect = lower value 1.01 | S. cerevisiae deletion strains, locus YLR102C, strain apc9, stronger effect = lower value 0.998 | S. cerevisiae deletion strains, locus YLR221C, strain rsa3, stronger effect = lower value 0.995 | S. cerevisiae deletion strains, locus YLR258W, strain gsy2, stronger effect = lower value 1.01 | S. cerevisiae deletion strains, locus YLR262C, strain YPT6 (second series), stronger effect = lower value 1.01 | S. cerevisiae deletion strains, locus YLR262C, strain YPT6, stronger effect = lower value 0.986 | S. cerevisiae deletion strains, locus YLR268W, strain sec22, stronger effect = lower value 0.99 | S. cerevisiae deletion strains, locus YLR320W, strain mms22, stronger effect = lower value 1 | S. cerevisiae deletion strains, locus YLR330W, strain CHS5, stronger effect = lower value 1.01 | S. cerevisiae deletion strains, locus YLR342W, strain FKS1 (second series), stronger effect = lower value 1 | S. cerevisiae deletion strains, locus YLR342W, strain FKS1, stronger effect = lower value 1 | S. cerevisiae deletion strains, locus YLR357W, strain rsc2, stronger effect = lower value 1.03 | S. cerevisiae deletion strains, locus YLR370C, strain arc18, stronger effect = lower value 0.999 | S. cerevisiae deletion strains, locus YLR371W, strain rom2, stronger effect = lower value 0.998 | S. cerevisiae deletion strains, locus YLR384C, strain iki3, stronger effect = lower value 1.01 | S. cerevisiae deletion strains, locus YLR418C, strain cdc73, stronger effect = lower value 0.963 | S. cerevisiae deletion strains, locus YML016C, strain PPZ1, stronger effect = lower value 1 | S. cerevisiae deletion strains, locus YML032C, strain rad52, stronger effect = lower value 0.996 | S. cerevisiae deletion strains, locus YML120C, strain ndi1, stronger effect = lower value 0.992 | S. cerevisiae deletion strains, locus YML124C, strain tub3, stronger effect = lower value 0.996 | S. cerevisiae deletion strains, locus YMR058W, strain fet3, stronger effect = lower value 1 | S. cerevisiae deletion strains, locus YMR078C, strain ctf18, stronger effect = lower value 1 | S. cerevisiae deletion strains, locus YMR125W, strain sto1, stronger effect = lower value 0.988 | S. cerevisiae deletion strains, locus YMR129W, stronger effect = lower value 0.967 | S. cerevisiae deletion strains, locus YMR205C, strain PFK2, stronger effect = lower value 1 | S. cerevisiae deletion strains, locus YMR223W, strain ubp8, stronger effect = lower value 0.997 | S. cerevisiae deletion strains, locus YMR231W, strain pep5, stronger effect = lower value 1 | S. cerevisiae deletion strains, locus YMR263W, strain SAP30, stronger effect = lower value 1 | S. cerevisiae deletion strains, locus YMR307W, strain GAS1, stronger effect = lower value 0.977 | S. cerevisiae deletion strains, locus YNL067W, strain RPL9B, stronger effect = lower value 1 | S. cerevisiae deletion strains, locus YNL071W, strain lat1, stronger effect = lower value 1.01 | S. cerevisiae deletion strains, locus YNL128W, strain TEP1, stronger effect = lower value 1.01 | S. cerevisiae deletion strains, locus YNL153C, strain GIM3, stronger effect = lower value 1 | S. cerevisiae deletion strains, locus YNL209W, strain ssb2, stronger effect = lower value 0.994 | S. cerevisiae deletion strains, locus YNL233W, strain BNI4, stronger effect = lower value 1.01 | S. cerevisiae deletion strains, locus YNL248C, strain rpa49, stronger effect = lower value 1 | S. cerevisiae deletion strains, locus YNL250W, strain rad50, stronger effect = lower value 0.991 | S. cerevisiae deletion strains, locus YNL271C, strain bni1, stronger effect = lower value 1.01 | S. cerevisiae deletion strains, locus YNL298W, strain CLA4, stronger effect = lower value 0.989 | S. cerevisiae deletion strains, locus YNL307C, strain MCK1, stronger effect = lower value 0.998 | S. cerevisiae deletion strains, locus YNL322C, strain KRE1 (second series), stronger effect = lower value 1.02 | S. cerevisiae deletion strains, locus YNL322C, strain KRE1, stronger effect = lower value 1.01 | S. cerevisiae deletion strains, locus YNR049C, strain mso1, stronger effect = lower value 1 | S. cerevisiae deletion strains, locus YNR052C, strain pop2, stronger effect = lower value 1 | S. cerevisiae deletion strains, locus YOL006C, strain TOP1, stronger effect = lower value 0.992 | S. cerevisiae deletion strains, locus YOL012C, strain htz1 0.783 | S. cerevisiae deletion strains, locus YOL147C, strain pex11, stronger effect = lower value 0.997 | S. cerevisiae deletion strains, locus YOR001W, strain rrp6, stronger effect = lower value 1 | S. cerevisiae deletion strains, locus YOR061W, strain CKA2, stronger effect = lower value 0.998 | S. cerevisiae deletion strains, locus YOR069W, strain VPS5, stronger effect = lower value 1 | S. cerevisiae deletion strains, locus YOR070C, strain gyp1, stronger effect = lower value 0.993 | S. cerevisiae deletion strains, locus YOR080W, strain dia2, stronger effect = lower value 0.998 | S. cerevisiae deletion strains, locus YOR083W, strain WHI5, stronger effect = lower value 0.997 | S. cerevisiae deletion strains, locus YOR106W, strain vam3, stronger effect = lower value 1.01 | S. cerevisiae deletion strains, locus YOR136W, strain idh2, stronger effect = lower value 0.992 | S. cerevisiae deletion strains, locus YOR144C, strain elg1, stronger effect = lower value 1 | S. cerevisiae deletion strains, locus YOR184W, strain ser1, stronger effect = lower value 0.992 | S. cerevisiae deletion strains, locus YOR265W, strain rbl2, stronger effect = lower value 1 | S. cerevisiae deletion strains, locus YOR270C, strain vph1, stronger effect = lower value 1.01 | S. cerevisiae deletion strains, locus YOR290C, strain snf2, stronger effect = lower value 1.01 | S. cerevisiae deletion strains, locus YOR316C, strain cot1, stronger effect = lower value 0.991 | S. cerevisiae deletion strains, locus YPL051W, strain arl3, stronger effect = lower value 1.01 | S. cerevisiae deletion strains, locus YPL055C, strain LGE1, stronger effect = lower value 1.01 | S. cerevisiae deletion strains, locus YPL078C, strain atp4, stronger effect = lower value 0.996 | S. cerevisiae deletion strains, locus YPL106C, strain sse1, stronger effect = lower value 0.984 | S. cerevisiae deletion strains, locus YPL240C, strain hsp82, stronger effect = lower value 0.991 | S. cerevisiae deletion strains, locus YPL241C, strain CIN2, stronger effect = lower value 1 | S. cerevisiae deletion strains, locus YPR119W, strain clb2, stronger effect = lower value 1 | S. cerevisiae deletion strains, locus YPR141C, strain kar3, stronger effect = lower value 0.996 | S. cerevisiae deletion strains, locus YPR163C, strain tif3, stronger effect = lower value 0.991 | S. cerevisiae deletion strains, locus YPR167C, strain met16, stronger effect = lower value 0.995 | S. cerevisiae deletion strains, strain wtn01, stronger effect = lower value 0.985 | S. cerevisiae strains, strain wild type, stronger effect = lower value 0.999

Reference: PubChem BioAssay AID1159580 (chemical genetic matrix, 2015)
